HP1b chromo inh: blocks HP1-beta chromodomain binding to methylated histone tails. AID 540317. P83916. Potency, µM (top dose mostly 114 µM), for inactives: at the top dose activity change, negative = inhibition, most hits filed as inhibitors. hit rate 0.56% among 390,000. AlphaScreen HP1-beta / biotin-H3K9me3 peptide binding; note: nearly all actives have a fitted effect of over 70% in size
Target sequence (P83916 whole entry, looked up): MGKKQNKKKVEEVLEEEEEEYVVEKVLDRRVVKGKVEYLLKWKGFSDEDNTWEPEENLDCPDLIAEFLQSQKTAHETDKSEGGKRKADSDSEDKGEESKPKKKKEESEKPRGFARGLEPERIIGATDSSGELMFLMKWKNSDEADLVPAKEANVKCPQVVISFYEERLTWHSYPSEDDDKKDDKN
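Compound inhibition of the preformed complex between 50 nM HP1-beta and 50 nM biotinylated H3K9me3 peptide was read by AlphaScreen. Buffer was PBS pH 7.4 with 0.01% Tween-20. Incubations ran 30 min at room temperature, with 10 ug/mL donor/acceptor beads.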
BAZ2B block: blocks human BAZ2B; hit rate 4.4% among 360,000; Q9UIF8; AlphaScreen BAZ2B-H3K14Ac peptide displacement; Potency, µM (doses to about 114 µM), for the others: top-dose activity change, negative = inhibition, most hits filed as inhibitors; note: % is set by controls: 0 for no effect and ±100 for the full control effect; nearly all actives have a fitted effect of over 60% in size
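In this displacement format the biotinylated H3(5-23) peptide acetylated at Lys14 serves as ligand at 50 nM, with BAZ2B at 50 nM in PBS pH 7.4 containing 0.01% Tween-20. Donor and acceptor beads are 10 ug/mL final.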
G9a inh: inhibitors of human histone lysine methyltransferase G9a | Q96KQ7 | G9a H3K9 monomethylation, AlphaScreen, 2 h | Potency, µM (highest dose often 102 µM), without a hit: at the top dose activity, negative = inhibition, actives largely listed as inhibitors | hit rate 8.8% among 350,000; note: % is set by controls: 0 for no effect and ±100 for the full control effect; nearly all actives have a fitted effect of over 75% in size
Target sequence (Q96KQ7 913-1193 limits assumed): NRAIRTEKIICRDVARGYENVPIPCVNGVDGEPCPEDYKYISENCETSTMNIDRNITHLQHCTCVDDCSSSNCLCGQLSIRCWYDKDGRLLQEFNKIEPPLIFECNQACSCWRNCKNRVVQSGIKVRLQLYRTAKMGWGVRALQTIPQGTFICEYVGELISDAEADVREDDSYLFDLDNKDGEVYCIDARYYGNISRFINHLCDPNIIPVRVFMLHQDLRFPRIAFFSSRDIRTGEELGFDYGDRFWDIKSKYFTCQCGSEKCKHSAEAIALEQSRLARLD
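Step 1: enzyme (final 20 nM) with compound, 15 min RT. Step 2: substrate peptide 500 nM and SAM 20 uM, 2 h RT. Step 3: anti-H3K9me1 antibody and AlphaScreen beads, 10 min, then plate read.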
Sfp inh: Sfp phosphopantetheinyl transferase inhibition; Biochemical Sfp PPTase activity, qHTS; Potency, µM, inactives show largest response in the series, negative = inhibition, most hits filed as inhibitors; hit rate 3.5% among 310,000; AID 1490;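 note: the enzyme is Sfp with the accession as filed and its product quenches rhodamine fluorescence; 0% = enzyme reaction without inhibitor and -100% = no enzyme wells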
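Fluorescence-quenching assay: 15 nM Sfp-PPTase preincubated 15 min at room temperature with compound, then 5 uM rhodamine-CoA and 12.5 uM BHQ-2-labelled YbbR peptide added. Fluorescence (ex 525/em 598 nm) read at start and after 30 min; difference gives rate.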
JMJD2A Tudor: inhibitors of human JMJD2A Tudor domain | AID 504339 | AlphaScreen JMJD2A-Tudor / H3K4me3 peptide binding | O75164 | hit rate 4.4% among 390,000 | Potency, µM (top dose mostly 114 µM), without a hit: at the highest dose activity change, negative = inhibition, usual class: inhibitors; note: % is set by controls: 0 for no effect and ±100 for the full control effect; nearly all actives have a fitted effect of over 50% in size
Active calls of the source: *; ? = inconclusive; . = not tested or not shown; ! = a repeat was not active; [ ] = dose if it differs, or a comment. An excerpt weighted towards active compounds, which were near 12% of everything screened. Calls come from the whole dose curve; as a rule, active = well fitted curve in the direction sought with a large enough effect; inconclusive = small, poorly fitted or top-dose-only effect, or another doubt; inactive = no such curve, though single readings can be large; an effect the other way counts as inactive or inconclusive. Potency is the fitted concentration of half-maximal effect.

SMILES	HP1b chromo inh	BAZ2B block	G9a inh	Sfp inh	JMJD2A Tudor
Fc1ccccc1N1CCN(CCCc2ccccc2)CC1	?	?	35µM*	-16%	22µM*
CC1CCCCN1S(=O)(=O)c1ccc(C(=O)N(CCCN(C)C)c2nc3ccc(Br)cc3s2)cc1 (centres undefined)	-17%	?	.	50µM*	45µM*
Cc1ccc(C(=O)CSc2nnc(-c3ccccc3N)n2C)cc1C	27%	3%	-7%[59 µM]	7%	-23%
Cc1c2cnn(CC(=O)NCc3ccc(F)cc3)c(=O)c2c(C)n1Cc1cccc(Cl)c1	9%	4%	-5%[59 µM]	.	-13%
Cc1ccc(CNC(=O)c2ccc3c(c2)c(C)c(C)n3Cc2ccc(Cl)cc2)o1	29%	-26%	?	.	?
O=C(CCS(=O)(=O)c1cccc2nonc12)Nc1c(F)cccc1F	3%	1%	-48%[59 µM]	.	-12%
CN(Cc1ccccc1)C(=O)COC(=O)c1cc(S(=O)(=O)N(C)C)ccc1N1CCCC1	22%	-19%	50µM*	.	-12%
COc1ccc(O[C@H]2C=C[C@@H](c3ccccc3)O[C@@H]2CON=C(C)C)cc1	.	.	.	10%	.
CCc1ccc(NC(=O)CCNC(=O)Cn2cnc3ccccc3c2=O)cc1	10%	2%	5%	16%	50µM*!
COc1ccc(N2CCN(C(=O)C3CCCN(c4ncnc5c4nc4n5CCCCC4)C3)CC2)cc1 (centres undefined)	-2%	28µM*	.	2%	?
N#CCSc1ccccc1NC(=O)CN1C(=O)C(=O)N(Cc2ccccc2)C1=O	15%	.	.	.	-5%
Cc1cc(N2CCOCC2)nc2ccc(NC(=S)N3CCCCC3C)cc12 (centres undefined)	-2%	.	45µM*	?	?
O=C(Cc1ccc(S(=O)(=O)N2CCOCC2)s1)Nc1ccccc1N1CCOCC1	9%	.	45µM*	2%	-17%
COc1ccc2c(c1)CCCC(Br)C2=O (centres undefined)	?	.	.	.	50µM*
CC1=CC(=O)O[C@@H]1[C@@]1(C)C[C@H]2OC(=O)C[C@H]3[C@@H](C)C(=O)C(O)=C1[C@@]23CO	11%	-5%	-4%[12.7 µM]	.	-15%
CC1CC(C)(C)CC2(C1)NC(=O)N(CC(=O)NCc1ccccc1F)C2=O (centres undefined)	53%	-2%	9%[0.501 µM]	.	-7%
O=C(O)CC(c1cccc(Cl)c1)n1cccc1 (centres undefined)	1%	-5%	-17%	-10%	89µM*
Cc1cc(C(=O)CSc2ccc3c(c2)OCCO3)c(C)n1C1CC1	-15%	79µM*	?	-18%	-26%
COc1ccc(N2CCN(C(=O)CN(c3cccc(OC)c3)S(=O)(=O)c3ccccc3)CC2)cc1	?	?	8.9µM*	3%	?
CC1CN(C(C)C)C(=S)N(c2ccccc2)C1=O (centres undefined)	-1%	.	.	.	-16%
CCC(=O)c1ccc(OCC(O)CNCCc2ccc(Cl)cc2)cc1 (centres undefined)	37%	-1%	28%[0.501 µM]	-12%	4%
C#CCOCCOCCOCCNc1nc(N2CCN(C(=O)[C@H](CCC(=O)O)n3cc(C(N)CC(C)C)nn3)CC2)nc(N2CCN(C(=O)[C@H](Cc3ccc(O)cc3)n3cc(C(N)CC(C)C)nn3)CC2)n1 (some centres undefined)	23%	79µM*	?	-13%	79µM*
CCN(C(=O)CN1CCN(c2ccc(O)cc2)CC1)c1c(N)n(Cc2ccccc2)c(=O)[nH]c1=O	-12%	.	8.9µM*	14µM*	?
CCOc1cc(Br)cc(C(c2c(C(=O)O)[nH]c3ccccc23)c2c(C(=O)O)[nH]c3ccccc23)c1O	26%	-33%	20%[0.501 µM]	33%	-24%
O=C(CSc1nnc(-c2ccccc2O)o1)N1CCOCC1	-20%	79µM*	-11%	-11%	56µM*
Cc1c(CCC(=O)O)c(=O)oc2cc3occ(-c4ccc(Br)cc4)c3cc12	?	-21%	?	-13%	-23%
Oc1ccc2c(c1)C1CCCC1(N1CCOCC1)O2 (centres undefined)	?	?	8.9µM*	50µM*	-20%
O=C(Nc1ccccn1)c1ccc2c(c1)OCCO2	17%	-8%	16%[59 µM]	4%	-3%
CN(CC(=O)NCc1ccccc1Cl)S(=O)(=O)c1ccc2c(c1)c(=O)n(C)c(=O)n2C	10%	-6%	1%[59 µM]	.	-16%
